# A selection: hits, their analogues and other compounds. The true share with any hit is near 19%.
# Pf growth 96h = inhibits malaria parasite growth, 96 h | Potency, µM (titrated, usually from 28.7 µM), for inactives: at the top dose activity change, negative = inhibition, usual class: inhibitors | AID 504834 | P. falciparum luciferase reporter growth, 96 h | 320,000 tested, 6.9% active; further: potency means the concentration at half of the fitted maximal effect; on the % scale 0 is the no-effect control and ±100 the full control effect
#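 Delayed-death screen, second-generation endpoint: infected erythrocytes, 2% hematocrit, 0.05% parasitemia final; 96 hours at 37 C, 5% CO2; luciferase detection reagent; luminescence decrease equals reduced growth.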
# Shiga inhibitor = Shiga toxin inhibition | inhibition, % at 38.7 µM | Vero cells, Shiga toxin protein synthesis inhibition reporter | 290,000 tested, 9.2% active | AID 2315; in the data active means inhibition mostly above about 28%, no sharp cut-off; inactive means mostly below about 43%; further: 0% is about no effect
# CHX counter = affects cycloheximide protein synthesis inhibition readout, counter-screen. max response, %. cell reporter, cycloheximide protein synthesis inhibition counterscreen. 300,000 tested, 12% active; in the data active means max response mostly above about 13%, no sharp cut-off; inactive means mostly below about 14%; further: read at 38.3 µM for the half of the compounds with a filed dose; 0% is about no effect
# SARS PLP yeast = SARS-CoV PLP inhibition in yeast. S. cerevisiae expressing SARS-CoV PLpro, growth rescue. Potency, µM (doses to about 32.9 µM), inactives show top-dose activity, positive = growth rescue, usual class: activators. 330,000 tested, 0.19% active. AID 485353; calls by dose curve; further: potency means the concentration at half of the fitted maximal effect; 0% is about no effect; nearly all actives have a fitted effect of over 55% in size
# AMA1-RON2 inh = inhibitors of Plasmodium falciparum AMA1-RON2 interaction. Potency, µM (doses to about 58.2 µM), for the others: at the highest dose activity change, negative = inhibition, usual class: inhibitors. AlphaScreen AMA1-biotinylated RON2 peptide binding. 360,000 tested, 0.2% active. AID 720542;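 further: potency means the concentration at half of the fitted maximal effect; 0% = vehicle wells and -100% = peptide control; nearly all actives have a fitted effect of over 45% in size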
#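 AMA1 (3D7) with his tag at 25 nM final met compounds first, then biotinylated RON2 peptide at 25 nM; detection used donor plus acceptor beads, 10 µg/mL apiece, read by AlphaScreen after 30 min at room temperature.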
# Pf growth 48h = inhibits P. falciparum growth in the first generation, 48 h; 310,000 tested, 5.9% active; P. falciparum luciferase growth in erythrocytes, 48 h; Potency, µM (doses to about 28.7 µM), for inactives: top-dose activity change, negative = inhibition, hits mostly inhibitors; further: potency means the concentration at half of the fitted maximal effect; on the % scale 0 is the no-effect control and ±100 the full control effect
#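 Cell-based growth assay: transgenic P. falciparum expressing firefly luciferase, cultured in red cells within RPMI 1640 containing 0.5% w/v Albumax, 24 mM bicarbonate and gentamycin. A drop in luciferase activity indicates inhibition.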
# * marks the source's active call; other numbers are inactive results; ? = inconclusive; · = no result shown; [ ] = remark or other dose. Unless noted, the call rests on the fitted dose curve; in most records, active means well fitted curve in the direction sought with a large enough effect; inconclusive means small, poorly fitted or top-dose-only effect, or another doubt; inactive means no such curve, though single readings can be large; an effect the other way counts as inactive or inconclusive.
SMILES,Pf growth 96h,Shiga inhibitor,CHX counter,SARS PLP yeast,AMA1-RON2 inh,Pf growth 48h
O=C(/C=C/c1ccccc1)OCc1cnc(Cl)s1,57.8%,44.5,2.7,0.2%,-12.2%,18.3%
CN(CC(=O)Nc1ccc(F)cc1)C(=O)c1cc(-c2cccs2)nn1-c1ccccc1,38.4%,·,·,-1.8%,-15.2%,13.9%
COc1cccc(-c2nn(Cc3ccccc3)cc2C(=O)O)c1,10.3%,24.9,2.6,22.9%,6.0%,-0.7%
Cc1cccc(C(=O)Nc2sc3c(c2C(=O)O)CCC3)c1,61.6%,103.4*,42.4*,-1.8%,-3.3%,40.9%
O=C(CSC1=NS(=O)(=O)c2cc(Cl)ccc2N1)Nc1cccc(F)c1,19.3%,·,·,-7.2%,10.9%,-13.9%
Cc1ccc(NC(=O)c2noc3c2CCc2ccccc2-3)cc1,18.9%,47.5*,34.4*,9.5%,-9.8%,·
COc1ccccc1C(=O)NNC(=O)c1ccncc1,?,33.0,2.5,-2.9%,-7.0%,76.8%
CCC1C(=O)NCCN1C(=O)c1ccc(OC)c(OC2CCN(C(C)=O)CC2)c1 (centres undefined),?,-1.5,-1.9,-5.5%,21.7%,22.2%
C[C@H](CO)N1C[C@H](C)[C@@H](CN(C)S(=O)(=O)c2cn(C)cn2)Oc2cc(Br)ccc2S1(=O)=O,·,·,·,·,1.1%,·
CCOC(=O)C(CCCCOc1ccc([N+](=O)[O-])cc1)C(=O)OCC,?,-7.7,1.4,-8.8%,16.8%,16.0%
CCOC(=O)c1ccc(N2C(=O)C3CCOc4ccccc4C32)cc1 (centres undefined),?,·,·,-24.9%,19.1%,?
Cn1nnnc1SCC(=O)Nc1ccc(Oc2ccccc2)cc1,0.1%,22.1,8.9*,-10.1%,47.9%,?
CC1CCC(NC(=O)c2nn(C)c3c2CSc2ccccc2-3)CC1 (centres undefined),?,-4.2,-2.3,-8.7%,-12.6%,2.9%
CCc1ccc(C(C)(O)C(CN2CCOCC2)c2ccccc2)cc1 (centres undefined),202.7%,-8.1,1.6,1.0%,-1.9%,?
Cc1ccc(-c2cc(C(=O)N3CCCc4ccccc43)no2)cc1,?,97.6*,30.9*,-3.5%,4.7%,?
O=C(NCc1cccnc1)c1cn(-c2ccccc2)nc1-c1ccccc1,30.5%,20.5,21.0*,2.4%,1.2%,53.2%
Cc1ccc(CNC(=O)C2(S(=O)(=O)c3ccccc3)CC=CC2)cc1,83.6%,43.7*,40.6*,-1.1%,0.0%,62.9%
COc1ccc(C(=O)Nc2ccc(C(=O)c3ccccc3)cc2)cc1,·,·,·,·,13.4%,·
CO/N=C(/C(=O)N[C@@H]1C(=O)N2C(C(=O)O)=C(CSc3nc(C)c(CC(=O)O)s3)CS[C@H]12)c1csc(N)n1,-16.8%,·,·,·,·,-6.5%
C=CCn1cnc2scc(-c3ccc(C)c(C)c3)c2c1=O,-4.0%,-14.2,-3.1,-1.0%,3.0%,4.0%
CCn1c(NCCO)nc2c(c1=O)C(C)(CC)Cc1ccccc1-2 (centres undefined),?,21.6,5.3,0.3%,-4.8%,-6.7%
O=c1c(Oc2ccccc2)coc2cc(O)cc(O)c12,·,·,·,·,-9.6%,·
Cc1ccc(-n2nc(C)c3c2OC(N)=C(C#N)C3c2ccc(C)o2)cc1 (centres undefined),?,92.0*,47.8*,-20.2%,?,-24.8%
O=C(C1Cc2ccccc2CN1C(=O)c1ccccc1)N1CCN(c2ccccc2)CC1 (centres undefined),4.15µM*,22.1,-2.5,-0.9%,-1.3%,?
Clc1cncc(Cl)c1N/N=C/c1ccncc1,1.17µM*,-9.9,-4.5,-42.3%,14.5%,?
SMILES,Pf growth 96h,Shiga inhibitor,CHX counter,SARS PLP yeast,AMA1-RON2 inh,Pf growth 48h
Cc1ccc(-c2nc3ccccc3n2C)o1,10.5%,73.9*,57.4*,-28.9%,-4.7%,·
O=C(c1cccc(F)c1)N1CCN(C(=O)C2CC2)CC1,0.329µM*,-7.9,-3.2,10.4%,19.2%,-3.4%
Cc1c(-c2cc(C(=O)O)no2)cnn1C,30.3%,49.7*,29.0*,-1.1%,-2.3%,2.2%
Cc1ccc(NC(=O)/C(Cl)=C/c2ccccc2)cc1C,?,94.7*,45.5*,-62.4%,25.4%,320.3%
COc1ccc2[nH]cc(CCNS(=O)(=O)c3ccccc3)c2c1,?,17.2,-0.9,-0.5%,-3.6%,-13.1%
CC1=C(C(=O)Nc2ccccc2C)C(c2ccccc2)NC(=O)N1 (centres undefined),-12.1%,-12.0,14.1,2.2%,-1.5%,·
CC(=O)Nc1ccc(C(=O)NCCc2ccccc2)cc1,-14.7%,61.5*,59.6*,-18.7%,12.0%,77.3%

# High-throughput results as filed in PubChem BioAssay.
